Read-out in experiment [1]: Interleukin-6 (IL6), IL6 (gene 3569)
Nature of the experiment: BSK_CASM3C_IL6: BioMAP Diversity Plus: CASM3C Assay for Interleukin-6 (IL6) Biomarker Activity for (AID 2283040). The note with it: primary human coronary artery smooth muscle cells; actives raise or lower the signal.

Read-out in experiment [2]: Tissue plasminogen activator (tPA), PLAT (gene 5327)
Nature of the experiment: BSK_BE3C_tPA: BioMAP Diversity Plus: BE3C Assay for Tissue plasminogen activator (tPA) Biomarker Activity (AID 2283041).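 For outcome: tPA level quantified by ELISA one day after compound addition.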 The conditions noted are these: primary human bronchial epithelial cells; actives raise or lower the signal. The procedure, abridged:
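Human primary bronchial epithelial cells were dosed with chemical and tPA biomarker levels measured by ELISA 24 hours later. Activity was fitted bidirectionally against DMSO as negative control and baseline.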

Read-out in experiment [3]: Interleukin-8 (IL8), CXCL8 (gene 3576)
Kind of experiment: BSK_CASM3C_IL8: BioMAP Diversity Plus: CASM3C Assay for Interleukin-8 (IL8) Biomarker Activity (AID 2283042).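 Note: IL-8 protein level quantified by ELISA.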 The note with it: primary human coronary artery smooth muscle cells; actives raise or lower the signal.

Read-out in experiment [4]: Human Leukocyte Antigen - DR isotype (HLADR), HLA-DRA (gene 3122)
Nature of the experiment: BSK_CASM3C_HLADR: BioMAP Diversity Plus: CASM3C Assay for Human Leukocyte Antigen - DR isotype (HLADR) Biomarker Activity (AID 2283043).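 Note: cell-surface HLA-DR protein level quantified by ELISA.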 The note with it: primary human coronary artery smooth muscle cells; actives raise or lower the signal.

Read-out in experiment [5]: Macrophage colony-stimulating factor (MCSF), CSF1 (gene 1435)
Kind of experiment: BSK_CASM3C_MCSF: BioMAP Diversity Plus: CASM3C Assay for Macrophage colony-stimulating factor (MCSF) Biomarker Activity (AID 2283044).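 Note: M-CSF protein amount quantified by ELISA after 24 h exposure.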 The conditions noted are these: primary human coronary artery smooth muscle cells; actives raise or lower the signal.

Read-out in experiment [6]: Low-density lipoprotein receptor (LDLR), LDLR (gene 3949)
Kind of experiment: BSK_CASM3C_LDLR: BioMAP Diversity Plus: CASM3C Assay for Low-density lipoprotein receptor (LDLR) Biomarker Activity (AID 2283045).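 Note: LDLR protein level on the cell surface quantified by ELISA.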 The note with it: primary human coronary artery smooth muscle cells; actives raise or lower the signal.

Read-out in experiment [7]: Monocyte Chemoattractant Protein-1 (MCP1), CCL2 (gene 6347)
Nature of the experiment: BSK_CASM3C_MCP1: BioMAP Diversity Plus: CASM3C Assay for Monocyte Chemoattractant Protein-1 (MCP1) Biomarker Activity (AID 2283046).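 Note: MCP-1 level quantified by ELISA 24 h after dosing.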 The note with it: primary human coronary artery smooth muscle cells; actives raise or lower the signal.

Experiment [8] is described as follows: BSK_CASM3C_Proliferation: Cell Proliferation Assessment in the BioMAP Diversity Plus: CASM3C Assay (AID 2283047).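 Note: sulforhodamine B total protein stain as relative cell number at 560 nm; sub-confluent cells exposed 48 h before staining; fitted both ways against DMSO so gain or loss of cell number.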 The note with it: primary human coronary artery smooth muscle cells.
Read-out in experiment [9]: Monokine induced gamma interferon (MIG), CXCL9 (gene 4283)
Nature of the experiment: BSK_CASM3C_MIG: BioMAP Diversity Plus: CASM3C Assay for Monokine induced gamma interferon (MIG) Biomarker Activity (AID 2283048).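 Note: MIG protein level measured by ELISA.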 The note with it: primary human coronary artery smooth muscle cells; actives raise or lower the signal.

Read-out in experiment [10]: serum amyloid A (SAA), SAA1 (gene 6288)
Kind of experiment: BSK_CASM3C_SAA: BioMAP Diversity Plus: CASM3C Assay for serum amyloid A (SAA) Biomarker Activity (AID 2283049).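 Note: SAA protein level quantified by ELISA.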 The conditions noted are these: primary human coronary artery smooth muscle cells; actives raise or lower the signal.

SMILES strings stand for the structures. “And” between values parts separate entries of the source, which are not always exact repeats. Equal entries are not always repeated. The source made the active and inactive calls. Rule for the calls: active = hit-call score of the fitted dose curve at least 0.9, where 1 is the maximum; inactive = score below 0.9.

For `NCC(F)(F)C(F)(F)C(F)(F)C(F)(F)C(F)(F)C(F)(F)C(F)(F)C(F)(F)F`, the result in experiment [1], in experiment [2], in experiment [3], in [4], in experiment [5] and in experiment [6] was inactive. The result in experiment [7], in [8], in experiment [9] and in experiment [10] was inactive.
For `COC(F)(C(F)F)C(F)(F)F` (stereo not given), the result in experiment [1], in experiment [2], in experiment [3], in experiment [4], in [5] and in [6] was inactive. Also, the result in experiment [7], in [8], in experiment [9] and in experiment [10] was inactive.
Regarding `OCC(F)(F)C(F)(F)C(F)(F)CO`, the outcome in [1], in experiment [2], in experiment [3], in experiment [4], in [5] and in [6] was inactive. Also, the result in experiment [7], in experiment [8], in experiment [9] and in experiment [10] was inactive.
`O=C(O)C(F)(F)C(F)(F)C(F)(F)C(=O)O`: the result in [1], in [2], in experiment [3], in [4], in experiment [5] and in experiment [6] was inactive. Besides, the result in [7], in experiment [8], in experiment [9] and in experiment [10] was inactive.
Turning to `O=C1c2c(O)ccc(Nc3ccc(CCO)cc3)c2C(=O)c2c([N+](=O)[O-])ccc(O)c21`, the result in [1], in experiment [2], in [4], in experiment [5], in [6] and in experiment [7] was inactive. Moreover, the outcome in experiment [9] and in experiment [10] was inactive. In addition, the values for the AC50 in [3] and in [8] were 2.52 µM (active) and 14.5 µM (active), respectively.
Consider `O=S(=O)(O)CCC(F)(F)C(F)(F)C(F)(F)C(F)(F)F`, for which the outcome in experiment [1], in [2], in [3], in [4], in [5] and in experiment [6] was inactive. Also, the outcome in experiment [7], in experiment [8], in experiment [9] and in experiment [10] was inactive.
On to `O=C=NCc1cccc(CN=C=O)c1`, for which the outcome in experiment [1], in experiment [2], in [3], in experiment [4], in experiment [5] and in experiment [6] was inactive. In addition, the outcome in experiment [7], in experiment [8], in [9] and in experiment [10] was inactive.
`NC(=O)C(F)(F)C(F)(F)C(F)(F)F`: the outcome in experiment [1], in experiment [2], in experiment [3], in [4], in experiment [5] and in experiment [6] was inactive. In addition, the outcome in experiment [7], in experiment [8], in [9] and in experiment [10] was inactive.
As for `C=CC(=O)OCC(F)(F)C(F)(F)C(F)(F)COC(=O)C=C`, the AC50 is 30 µM (active) and 17 µM (active) in experiment [1]; 15.4 µM (active) and 11.4 µM (active) in [2]; 26.6 µM (active) and 22.5 µM (active) in experiment [3]; 38.6 µM (active) and 27.7 µM (active) in experiment [4]; 40.1 µM (active) and 34.8 µM (active) in [5]; 42.2 µM (active) and 42.9 µM (active) in [6]. The AC50 is 44.3 µM (active) and 42.5 µM (active) in experiment [7]; 8.23 µM (active) and 8.81 µM (active) in experiment [8]; 27.1 µM (active) and 25.4 µM (active) in experiment [9]; 41.4 µM (active) and 33.7 µM (active) in experiment [10].
In the case of `CCN(CC)c1ccc(N=Nc2ccccc2)cc1`, the result in [1], in experiment [3], in experiment [5], in [6], in [9] and in experiment [10] was inactive. The AC50 in experiment [2] was 27.7 µM (active); in [4], 31.9 µM (active); in experiment [7] it was 4.07 µM (active); in experiment [8] it was 8.48 µM (active).
As for `CCN(CC)c1ccc(C=O)cc1`, the outcome in experiment [1], in experiment [2], in [3], in [4], in [5] and in experiment [6] was inactive. Also, the outcome in [7], in experiment [8], in [9] and in experiment [10] was inactive.
For `O=S(=O)(O)CCC(F)(F)C(F)(F)C(F)(F)C(F)(F)C(F)(F)C(F)(F)C(F)(F)C(F)(F)F`, the result in experiment [1], in experiment [2], in experiment [3], in [4], in experiment [5] and in [6] was inactive. Also, the outcome in experiment [7], in experiment [8], in experiment [9] and in experiment [10] was inactive.
Turning to `Cc1cc(C)c(O)c(C(C)(C)C)c1`, the AC50 is 29.6 µM (active) in [1]; 29.6 µM (active) in experiment [2]; 25.5 µM (active) in experiment [4]; 22.7 µM (active) in experiment [5]; 20 µM (active) in experiment [6]; 24.9 µM (active) in [7]. The AC50 in [8] was 25.3 µM (active); in [9] it was 29.3 µM (active); in [10], 20 µM (active). Moreover, in experiment [3], the result was inactive.
Turning to `CC(C)CCCC(C)CCO` (stereo not given), the AC50 in experiment [1] was 32.5 µM (active); in experiment [2], 26 µM (active); in [4] it was 32.2 µM (active); in [5], 32.3 µM (active); in [6] it was 32.1 µM (active); in experiment [7] it was 31.2 µM (active). Besides, the values for the concentration at half-maximal activity (AC50) in [8], in [9] and in experiment [10] were 30.9 µM (active), 29.7 µM (active) and 29.6 µM (active), respectively. The outcome in [3] was inactive.
Regarding `NCC(F)(F)C(F)(F)C(F)(F)C(F)(F)C(F)(F)C(F)(F)F`, the outcome in experiment [1], in experiment [2], in experiment [3], in experiment [4], in [5] and in [6] was inactive. The result in experiment [7], in experiment [8], in experiment [9] and in experiment [10] was inactive.
For the molecule `OCCCC(F)(F)C(F)(F)C(F)(F)C(F)(F)C(F)(F)C(F)(F)C(F)(F)C(F)(F)F`, in experiment [1], the outcome was inactive. For the same molecule, the AC50 in [2] is 49.7 µM (active) and 47.2 µM (active); in [3], 38.9 µM (active) and 35.8 µM (active); in [4], 50.3 µM (active) and 50.6 µM (active); in experiment [5], 29.1 µM (active) and 35.6 µM (active); in [6], 43.9 µM (active) and 45.4 µM (active); in experiment [7] it was 41.6 µM (active) and 42.8 µM (active). The AC50 is 21 µM (active) and 39.5 µM (active) in experiment [8]; 46.8 µM (active) and 44.5 µM (active) in experiment [9]; 45.1 µM (active) and 40.2 µM (active) in [10].

As usually defined, the AC50 is the midpoint of the concentration-response curve, whichever way the signal moves.

Values taken from PubChem BioAssay (EPA / NIEHS).
